Assay [1] in a line: antimalarial activity against Dd2 strain (AID 2302;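 active = growth inhibition above 50% at the single 2 µM test dose, taken to imply half-maximal potency below 2 µM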;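 also: 0% = DMSO untreated growth and 100% = chloroquine plus artemisinin killed control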). As to conditions: P. falciparum Dd2 in RBCs, LDH growth readout, 72 h; at 2 µM; hits give high values.
A short description of assay [2]: human hepatoma cell viability loss – ATP luminescence, cytotoxicity control for P. falciparum antimalarial project, primary screen (AID 2303;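 active = inhibition above 50%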;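 also: 0% = DMSO wells and 100% = digitonin-killed cells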). Particulars: HepG2 viability, 24-48 h, at 10 µM, hits give high values.
Assay [3] deals with L-lactate dehydrogenase (Plasmodium falciparum (isolate CDC / Honduras)) (UniProt Q27743). The assay is described as follows: PfLDH activity inhibition – cell lysate, 3D7 strain, counter-screen for P. falciparum growth inhibition project (AID 2304).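 Also: 0% = vehicle and 100% = reference inhibitor.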 As to conditions: P. falciparum 3D7 crude extract, LDH APAD/NBT absorbance; at 2 µM; hits give high values.
Chain of L-lactate dehydrogenase (Plasmodium falciparum (isolate CDC / Honduras)) (Q27743 whole entry, looked up): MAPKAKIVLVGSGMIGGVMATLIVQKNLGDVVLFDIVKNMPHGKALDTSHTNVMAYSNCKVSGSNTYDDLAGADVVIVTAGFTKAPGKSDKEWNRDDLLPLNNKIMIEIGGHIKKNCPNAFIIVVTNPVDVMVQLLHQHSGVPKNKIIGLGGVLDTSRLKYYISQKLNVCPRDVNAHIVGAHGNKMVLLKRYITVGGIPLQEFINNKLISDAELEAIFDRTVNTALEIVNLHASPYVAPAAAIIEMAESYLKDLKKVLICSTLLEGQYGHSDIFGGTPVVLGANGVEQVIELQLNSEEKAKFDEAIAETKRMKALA
Assay [4] can be described thus: inhibition of 3D7 malaria parasite growth – strain 3D7 (AID 2306).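 Also: 0% = DMSO wells and 100% = chloroquine plus artemisinin control wells.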 Particulars: P. falciparum 3D7 erythrocytic growth, LDH absorbance, 72 h; at 2 µM; hits give high values.
Assay [5] addresses Calcium-dependent protein kinase 1 (Plasmodium falciparum (isolate 3D7)) (UniProt P62344). The assay is described as follows: PfCDPK1 kinase inhibitors, biochemical, TCAMS library (AID 1159585; cut-off not given, nearly all actives have IC50 up to about 0.98 µM;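 also: inhibitors leave more ATP so luminescence rises with inhibition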). As to conditions: recombinant PfCDPK1, Kinase-Glo ATP depletion luminescence.
In assay [6] the target is Plasmodium falciparum protein kinase 6 (PK6, PF3D7_1337100) (UniProt Q8IDW1). Briefly: PfPK6 kinase inhibitors, biochemical, TCAMS library (AID 1159586). As to conditions: recombinant PfPK6, Kinase-Glo ATP depletion luminescence.
Chain of Plasmodium falciparum protein kinase 6 (PK6, PF3D7_1337100) (Q8IDW1 1-305): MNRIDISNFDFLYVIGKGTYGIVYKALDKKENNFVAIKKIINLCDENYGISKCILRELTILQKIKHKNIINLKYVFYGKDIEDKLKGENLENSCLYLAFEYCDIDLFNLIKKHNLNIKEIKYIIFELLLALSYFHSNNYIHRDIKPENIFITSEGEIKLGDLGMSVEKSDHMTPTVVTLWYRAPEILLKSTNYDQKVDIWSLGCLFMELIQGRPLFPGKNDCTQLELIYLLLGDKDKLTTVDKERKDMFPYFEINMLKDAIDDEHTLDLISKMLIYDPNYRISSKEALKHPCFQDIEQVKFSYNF
Assay [7] has as its target Protein kinase 7 (PK7), Plasmodium falciparum 3D7 (PF3D7_0213400) (UniProt Q7YTF7). Briefly: inhibition of Plasmodium PK7 catalytic activity – biochemical, TCAMS antimalarial set, Kinase-Glo luminescence (AID 1159587). Particulars: recombinant PfPK7, Kinase-Glo ATP depletion luminescence.
The target in assay [8] is Calcium-dependent protein kinase 4 (Plasmodium falciparum (isolate 3D7)) (UniProt Q8IBS5). Briefly: PfCDPK4 kinase inhibitors, biochemical, TCAMS library (AID 1159588; cut-off not given, nearly all actives have IC50 up to about 0.91 µM). Particulars: recombinant PfCDPK4, Kinase-Glo ATP depletion luminescence.
Chain of Calcium-dependent protein kinase 4 (Plasmodium falciparum (isolate 3D7)) (Q8IBS5 whole entry, looked up): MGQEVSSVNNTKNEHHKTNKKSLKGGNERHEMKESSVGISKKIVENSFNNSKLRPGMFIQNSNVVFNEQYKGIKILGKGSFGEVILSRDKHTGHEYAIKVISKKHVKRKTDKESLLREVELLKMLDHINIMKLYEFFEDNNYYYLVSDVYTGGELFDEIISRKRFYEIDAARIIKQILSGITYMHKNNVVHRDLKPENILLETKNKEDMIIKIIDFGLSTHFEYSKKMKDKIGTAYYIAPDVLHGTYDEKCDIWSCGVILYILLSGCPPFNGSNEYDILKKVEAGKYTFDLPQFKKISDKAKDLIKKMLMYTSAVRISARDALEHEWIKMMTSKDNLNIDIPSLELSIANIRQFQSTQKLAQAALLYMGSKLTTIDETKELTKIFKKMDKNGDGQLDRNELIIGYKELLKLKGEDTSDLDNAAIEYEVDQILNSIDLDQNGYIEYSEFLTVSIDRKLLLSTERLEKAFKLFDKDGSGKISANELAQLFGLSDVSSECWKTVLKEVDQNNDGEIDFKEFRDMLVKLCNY

A number with no mark means an inactive call. For some assays here: Entries with a potency or affinity are not part of this list. Activity calls are given as the source filed them. Unless noted, no rule for the calls is given here.

Chain of Protein kinase 7 (PK7), Plasmodium falciparum 3D7 (PF3D7_0213400) (Q7YTF7 1-343): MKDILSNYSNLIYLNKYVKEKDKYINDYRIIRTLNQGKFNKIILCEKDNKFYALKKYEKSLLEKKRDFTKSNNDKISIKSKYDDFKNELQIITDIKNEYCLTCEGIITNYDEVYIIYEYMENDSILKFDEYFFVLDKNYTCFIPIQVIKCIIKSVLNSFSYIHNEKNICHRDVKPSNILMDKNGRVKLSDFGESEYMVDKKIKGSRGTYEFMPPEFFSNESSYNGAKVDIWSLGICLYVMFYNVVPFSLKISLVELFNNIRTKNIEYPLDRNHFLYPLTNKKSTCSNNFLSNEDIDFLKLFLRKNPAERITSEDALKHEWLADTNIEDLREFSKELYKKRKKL
Chain of Calcium-dependent protein kinase 1 (Plasmodium falciparum (isolate 3D7)) (P62344 whole entry, looked up): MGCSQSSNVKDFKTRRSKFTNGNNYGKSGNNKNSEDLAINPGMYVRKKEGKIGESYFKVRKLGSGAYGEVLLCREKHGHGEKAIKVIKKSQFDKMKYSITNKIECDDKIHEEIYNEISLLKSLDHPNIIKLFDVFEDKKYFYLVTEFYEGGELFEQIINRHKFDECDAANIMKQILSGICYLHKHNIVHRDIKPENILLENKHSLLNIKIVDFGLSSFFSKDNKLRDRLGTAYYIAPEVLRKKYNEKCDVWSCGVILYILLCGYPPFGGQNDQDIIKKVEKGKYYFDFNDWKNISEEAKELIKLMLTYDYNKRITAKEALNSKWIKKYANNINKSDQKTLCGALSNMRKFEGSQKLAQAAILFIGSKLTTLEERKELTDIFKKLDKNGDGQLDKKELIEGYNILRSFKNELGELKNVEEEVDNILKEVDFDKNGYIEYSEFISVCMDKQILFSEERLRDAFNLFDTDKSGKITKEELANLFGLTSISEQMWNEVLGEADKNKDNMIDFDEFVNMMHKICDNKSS

For the molecule `O=C1CCCN1CCCNCc1ccc(-c2ccc(-c3nc4ccc(C(F)(F)F)cc4[nH]3)cc2)cc1`, the figures for the growth inhibition in assay [1] and in assay [4] were 98% (active) and 101% (active), respectively. In addition, the inhibition in assay [2] was 10%; in assay [3] it was -5%. Moreover, the result in assay [5], in assay [6], in assay [7] and in assay [8] was inactive.
For the molecule `CCN(CC)CCN(Cc1ccc(-c2ccc(C(F)(F)F)cc2)cc1)C(=O)Cn1c(CCc2ccc(F)c(F)c2F)nc(=O)c2ccccc21`, the growth inhibition is 66% (active) in assay [1] and 97% (active) in assay [4]. The inhibition in assay [2] is 38%; in assay [3] it was -10%. Besides, the result in assay [5], in assay [6], in assay [7] and in assay [8] was inactive.
With `COc1ccc(CCC(C)(C)NCC(O)c2cccc(C(F)(F)F)c2)cc1` (configuration not stated), the growth inhibition in assay [1] was 98% (active); in assay [4] it was 99% (active). The inhibition was 26% in assay [2] and 3% in assay [3]. For the same molecule, the result in assay [5], in assay [6], in assay [7] and in assay [8] was inactive.
In the case of `CN(C)CCN(C)Cc1ccc(-c2ccc3c(Nc4ccc(F)cc4Cl)ccnc3c2)o1`, the growth inhibition was 100% (active) in assay [1] and 101% (active) in assay [4]. Besides, the values for the inhibition in assay [2] and in assay [3] were 31% and 5%, respectively. The result in assay [5], in assay [6], in assay [7] and in assay [8] was inactive.
As for `FC(F)(F)c1cccc(-c2cc(NCCCn3ccnc3)nc(-c3ccncc3)n2)c1`, the growth inhibition in assay [1] is 100% (active); in assay [4], 101% (active). Besides, the inhibition in assay [2] was 50% (active); in assay [3], 5%. The outcome in assay [5], in assay [6], in assay [7] and in assay [8] was inactive.
As to `Cc1ccc(NC(=O)Nc2ccc(Cn3ncc(N4CCCNCC4)c(Cl)c3=O)cc2)cc1`, the growth inhibition in assay [1] was 13%; in assay [4], 84% (active). For the same molecule, the inhibition was 35% in assay [2] and -1% in assay [3]. For the same molecule, the result in assay [5], in assay [6], in assay [7] and in assay [8] was inactive.
Turning to `Cc1[nH]c(C)c(-c2ccc(OCc3ccc(F)cc3)cc2)c(=O)c1Br`, the growth inhibition was 97% (active) in assay [1] and 98% (active) in assay [4]. Moreover, the inhibition is 16% in assay [2] and -2% in assay [3]. Moreover, the outcome in assay [5], in assay [6], in assay [7] and in assay [8] was inactive.
On to `CCCCSc1nc2c(c(=O)n1Cc1ccco1)C1(CCCCC1)Cc1ccccc1-2`, for which the growth inhibition in assay [1] was 78% (active); in assay [4], 96% (active). Also, the inhibition in assay [2] was 13%; in assay [3], 2%. In addition, the outcome in assay [5], in assay [6], in assay [7] and in assay [8] was inactive.
On to `CC(=O)Nc1ccc(C(=O)Nc2cccc(-c3cccc(-c4nc5c(C)cccc5[nH]4)c3)c2)cn1`, for which the growth inhibition is 100% (active) in assay [1] and 101% (active) in assay [4]. The inhibition in assay [2] was 16%; in assay [3] it was -2%. Further, the outcome in assay [5], in assay [6], in assay [7] and in assay [8] was inactive.
For `Cc1ccc(CN2CCN(c3cc4c(cc3Cl)CCN4C(=O)Cc3ccc(Cl)c(NC(=O)Nc4cccc(C#N)c4)c3)CC2)cc1`, the growth inhibition is 29% in assay [1] and 92% (active) in assay [4]. The inhibition in assay [2] was 3%; in assay [3], 1%. The result in assay [5], in assay [6], in assay [7] and in assay [8] was inactive.
Regarding `O=c1cc(NCCCNCc2cc(Br)cs2)[nH]c2ccccc12`, the growth inhibition in assay [1] was 5%; in assay [4], 85% (active). Further, the inhibition in assay [2] was 11%; in assay [3], -2%. The outcome in assay [5], in assay [6], in assay [7] and in assay [8] was inactive.
Take `CCOc1ccc2c(NN=Cc3cccc(F)c3)cc(C)nc2c1`: the growth inhibition in assay [1] and in assay [4] was 100% (active) in each case. Besides, the inhibition in assay [2] was 0%; in assay [3], 7%. In addition, the outcome in assay [5], in assay [6], in assay [7] and in assay [8] was inactive.
Turning to `CS(=O)(=O)Nc1ccc2[nH]cc(C3CCN(CC(O)C4CCN(C(=O)/C=C/c5ccc(Cl)c(Cl)c5)CC4)CC3)c2c1` (configuration not stated), the growth inhibition in assay [1] is -10%; in assay [4] it was 101% (active). Also, the inhibition is 28% in assay [2] and -3% in assay [3]. Besides, the result in assay [5], in assay [6], in assay [7] and in assay [8] was inactive.
`NC(N)=NCC=C(c1ccccc1)c1ccccc1`: the growth inhibition was 83% (active) in assay [1] and 94% (active) in assay [4]. Further, the values for the inhibition in assay [2] and in assay [3] were 9% and 1%, respectively. Further, the outcome in assay [5], in assay [6], in assay [7] and in assay [8] was inactive.
Consider `O=C(Nc1cccc(C(F)(F)F)c1)Nc1ccc(Cl)c(C(F)(F)F)c1`, for which the growth inhibition in assay [1] and in assay [4] was 99% (active) throughout. For the same molecule, the inhibition was -4% in assay [2] and -6% in assay [3]. In addition, the outcome in assay [5], in assay [6], in assay [7] and in assay [8] was inactive.
`Cc1cc2cc(NC(=O)Nc3ccnc4ccccc34)ccc2n1C`: the figures for the growth inhibition in assay [1] and in assay [4] were 33% and 90% (active), respectively. Moreover, the inhibition in assay [2] was 17%; in assay [3], 4%. The result in assay [5], in assay [6], in assay [7] and in assay [8] was inactive.
`CCCCCOc1ccc(C(O)C(CN2CCCCC2)c2ccccc2)cc1` (configuration not stated): the growth inhibition in assay [1] was 95% (active); in assay [4] it was 98% (active). Moreover, the figures for the inhibition in assay [2] and in assay [3] were 11% and 5%, respectively. Moreover, the result in assay [5], in assay [6], in assay [7] and in assay [8] was inactive.
Regarding `CCCCC(=O)N(CCOC)Cc1ccc(-c2ccc(CNCCC)cn2)cc1`, the growth inhibition in assay [1] was 68% (active); in assay [4], 99% (active). In addition, the results for the inhibition in assay [2] and in assay [3] were 30% and -3%, respectively. Also, the result in assay [5], in assay [6], in assay [7] and in assay [8] was inactive.
With `CCN(CC)c1ccc(-c2nc3ncc(Cl)cc3[nH]2)cc1`, the growth inhibition in assay [1] and in assay [4] was 85% (active) each time. In addition, the values for the inhibition in assay [2] and in assay [3] were 16% and -5%, respectively. The outcome in assay [5], in assay [6], in assay [7] and in assay [8] was inactive.

For the origin of these results see PubChem BioAssay.
